Measured values reported in the supplement of paper PMC10849652.
Targets with a hit are over-represented here; the source holds about 7,900 in all. About 0.6% of all pairs of compound and target were hits.

Compound: C1=CC(=CC=C1C2=NC3=C(N2)C=C(C=C3)C(=O)N)OC4=CC=C(C=C4)Cl
Assay: log2 fold change, soluble protein after heating vs DMSO (PISA); higher = thermal stabilisation; K562 cells, 10 uM, 30 min; active = over 0.2 and 3.5 SD of the protein, either way, in both replicates (recomputed)
Summary of the method: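 K562 cells at 2×10^6 cells/mL were exposed to 10 μM compound for 30 min, then aliquots were heated for 3 min across 48°C-58°C, pooled, and extracted in PBS containing 0.5% NP-40 at 4°C. The supernatant after 21,000xg for 90 min was taken as soluble protein and measured by TMTpro 16plex LC-MS/MS with channel sums equalised. Thermal stability is reported relative to control samples, with values from duplicates. Fold changes are given on a log2 scale.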

Sequence of UniProt Q5T3F8 (Q5T3F8 whole entry, looked up): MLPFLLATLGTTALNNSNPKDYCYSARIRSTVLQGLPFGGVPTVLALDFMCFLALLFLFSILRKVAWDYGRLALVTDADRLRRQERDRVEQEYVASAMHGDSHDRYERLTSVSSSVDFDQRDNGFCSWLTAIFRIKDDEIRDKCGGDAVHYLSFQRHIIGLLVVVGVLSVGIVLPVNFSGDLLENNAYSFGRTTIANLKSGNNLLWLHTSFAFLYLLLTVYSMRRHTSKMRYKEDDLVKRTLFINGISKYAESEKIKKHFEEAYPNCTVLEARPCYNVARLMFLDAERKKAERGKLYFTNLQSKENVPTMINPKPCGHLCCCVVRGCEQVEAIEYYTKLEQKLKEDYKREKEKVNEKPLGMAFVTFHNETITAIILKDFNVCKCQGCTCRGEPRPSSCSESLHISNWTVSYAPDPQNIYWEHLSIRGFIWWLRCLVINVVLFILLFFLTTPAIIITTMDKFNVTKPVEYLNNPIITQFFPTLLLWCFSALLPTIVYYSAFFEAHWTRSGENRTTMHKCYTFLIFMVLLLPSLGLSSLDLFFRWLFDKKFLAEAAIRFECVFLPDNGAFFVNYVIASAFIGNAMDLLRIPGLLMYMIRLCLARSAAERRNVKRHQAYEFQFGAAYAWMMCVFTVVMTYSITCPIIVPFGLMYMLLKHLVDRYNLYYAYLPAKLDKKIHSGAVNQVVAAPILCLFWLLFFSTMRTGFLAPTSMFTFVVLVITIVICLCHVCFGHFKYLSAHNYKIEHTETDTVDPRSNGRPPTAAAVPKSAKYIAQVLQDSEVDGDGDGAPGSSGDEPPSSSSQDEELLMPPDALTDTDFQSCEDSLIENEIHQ
Sequence of UniProt O00220 (O00220 whole entry, looked up): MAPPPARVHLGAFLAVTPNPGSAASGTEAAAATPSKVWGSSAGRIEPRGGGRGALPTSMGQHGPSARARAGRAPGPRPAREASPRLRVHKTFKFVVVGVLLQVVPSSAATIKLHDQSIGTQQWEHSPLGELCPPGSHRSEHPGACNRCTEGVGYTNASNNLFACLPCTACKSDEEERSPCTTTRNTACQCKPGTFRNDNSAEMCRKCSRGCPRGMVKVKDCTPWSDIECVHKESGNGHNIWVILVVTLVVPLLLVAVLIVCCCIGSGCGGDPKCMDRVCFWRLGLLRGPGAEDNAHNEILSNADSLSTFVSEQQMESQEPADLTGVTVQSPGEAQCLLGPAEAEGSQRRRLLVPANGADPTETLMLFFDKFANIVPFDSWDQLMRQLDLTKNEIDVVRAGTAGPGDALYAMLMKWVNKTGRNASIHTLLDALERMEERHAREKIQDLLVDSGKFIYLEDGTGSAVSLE
Sequence of UniProt Q96AX1 (Q96AX1 whole entry, looked up): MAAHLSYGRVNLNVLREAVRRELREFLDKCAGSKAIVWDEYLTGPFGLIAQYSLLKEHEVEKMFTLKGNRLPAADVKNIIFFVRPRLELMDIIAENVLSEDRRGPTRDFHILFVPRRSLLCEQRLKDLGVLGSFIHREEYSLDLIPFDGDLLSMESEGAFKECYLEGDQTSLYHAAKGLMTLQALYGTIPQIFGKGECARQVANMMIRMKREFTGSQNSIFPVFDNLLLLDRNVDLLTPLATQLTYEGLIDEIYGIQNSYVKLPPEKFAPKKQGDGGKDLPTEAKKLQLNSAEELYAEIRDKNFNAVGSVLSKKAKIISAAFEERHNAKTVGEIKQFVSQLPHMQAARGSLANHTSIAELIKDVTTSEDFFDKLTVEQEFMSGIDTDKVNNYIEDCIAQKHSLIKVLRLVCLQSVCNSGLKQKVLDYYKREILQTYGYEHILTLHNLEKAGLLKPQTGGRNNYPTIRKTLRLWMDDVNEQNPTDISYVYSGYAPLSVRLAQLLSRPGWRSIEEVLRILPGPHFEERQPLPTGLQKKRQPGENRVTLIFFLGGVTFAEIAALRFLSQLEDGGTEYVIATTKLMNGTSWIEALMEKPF
Sequence of UniProt P43897 (P43897 whole entry, looked up): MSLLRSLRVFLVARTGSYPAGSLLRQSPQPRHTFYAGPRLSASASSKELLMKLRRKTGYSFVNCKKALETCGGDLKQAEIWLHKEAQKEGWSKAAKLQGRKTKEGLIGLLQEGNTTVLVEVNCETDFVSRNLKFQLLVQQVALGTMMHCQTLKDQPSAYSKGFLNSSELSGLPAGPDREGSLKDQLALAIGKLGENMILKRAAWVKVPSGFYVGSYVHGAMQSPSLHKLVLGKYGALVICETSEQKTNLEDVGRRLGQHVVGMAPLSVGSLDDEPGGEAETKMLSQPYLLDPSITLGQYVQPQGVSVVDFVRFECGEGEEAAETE
Sequence of UniProt Q5BJH2 (Q5BJH2 whole entry, looked up): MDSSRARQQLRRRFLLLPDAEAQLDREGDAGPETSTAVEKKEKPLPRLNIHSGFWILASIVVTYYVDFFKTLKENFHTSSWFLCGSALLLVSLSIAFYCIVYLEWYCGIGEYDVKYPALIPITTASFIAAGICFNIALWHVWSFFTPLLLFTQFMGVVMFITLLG
Sequence of UniProt Q8N3P4 (Q8N3P4 whole entry, looked up): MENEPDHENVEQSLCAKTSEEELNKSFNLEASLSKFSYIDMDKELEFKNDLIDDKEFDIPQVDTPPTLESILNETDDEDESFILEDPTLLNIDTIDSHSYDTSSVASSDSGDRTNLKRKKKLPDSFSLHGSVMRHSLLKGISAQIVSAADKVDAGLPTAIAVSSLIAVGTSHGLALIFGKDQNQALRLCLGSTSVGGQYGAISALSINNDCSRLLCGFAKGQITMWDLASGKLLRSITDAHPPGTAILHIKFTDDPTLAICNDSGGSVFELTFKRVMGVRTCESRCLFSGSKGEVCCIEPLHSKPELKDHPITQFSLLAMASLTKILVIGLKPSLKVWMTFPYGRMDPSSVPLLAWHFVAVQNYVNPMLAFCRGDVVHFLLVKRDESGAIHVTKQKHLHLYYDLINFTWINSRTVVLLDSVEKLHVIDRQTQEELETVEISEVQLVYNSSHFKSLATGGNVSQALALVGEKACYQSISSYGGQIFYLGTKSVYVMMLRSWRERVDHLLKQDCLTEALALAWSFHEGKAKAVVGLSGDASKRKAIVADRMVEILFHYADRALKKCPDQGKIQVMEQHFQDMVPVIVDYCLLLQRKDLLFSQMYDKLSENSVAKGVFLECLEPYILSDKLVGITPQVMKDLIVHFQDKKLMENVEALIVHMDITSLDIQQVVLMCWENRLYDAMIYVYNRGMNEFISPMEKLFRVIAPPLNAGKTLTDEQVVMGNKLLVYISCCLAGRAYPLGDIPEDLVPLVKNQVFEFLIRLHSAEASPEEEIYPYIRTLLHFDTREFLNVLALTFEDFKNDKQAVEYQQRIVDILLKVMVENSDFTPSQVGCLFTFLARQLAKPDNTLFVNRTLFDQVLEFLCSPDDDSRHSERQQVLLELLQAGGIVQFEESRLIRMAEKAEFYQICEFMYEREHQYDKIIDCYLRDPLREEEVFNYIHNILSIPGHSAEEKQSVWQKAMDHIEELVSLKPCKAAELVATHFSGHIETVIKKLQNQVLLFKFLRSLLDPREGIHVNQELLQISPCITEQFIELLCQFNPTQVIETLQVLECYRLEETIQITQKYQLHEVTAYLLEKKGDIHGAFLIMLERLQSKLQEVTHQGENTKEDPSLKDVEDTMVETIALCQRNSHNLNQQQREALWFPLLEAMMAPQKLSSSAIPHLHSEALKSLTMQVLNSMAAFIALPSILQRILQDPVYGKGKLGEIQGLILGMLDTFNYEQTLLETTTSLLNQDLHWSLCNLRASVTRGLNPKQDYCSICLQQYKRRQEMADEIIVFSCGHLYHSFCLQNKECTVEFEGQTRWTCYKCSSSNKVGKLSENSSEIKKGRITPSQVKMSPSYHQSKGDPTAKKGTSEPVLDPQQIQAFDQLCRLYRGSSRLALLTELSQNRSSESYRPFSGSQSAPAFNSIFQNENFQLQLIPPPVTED
Sequence of UniProt Q99757 (Q99757 whole entry, looked up): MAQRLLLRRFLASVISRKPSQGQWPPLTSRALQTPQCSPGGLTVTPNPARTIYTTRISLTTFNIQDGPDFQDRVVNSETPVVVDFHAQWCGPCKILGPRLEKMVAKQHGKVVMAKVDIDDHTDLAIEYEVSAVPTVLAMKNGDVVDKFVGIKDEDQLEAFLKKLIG
Sequence of UniProt Q86UV5 (Q86UV5 whole entry, looked up): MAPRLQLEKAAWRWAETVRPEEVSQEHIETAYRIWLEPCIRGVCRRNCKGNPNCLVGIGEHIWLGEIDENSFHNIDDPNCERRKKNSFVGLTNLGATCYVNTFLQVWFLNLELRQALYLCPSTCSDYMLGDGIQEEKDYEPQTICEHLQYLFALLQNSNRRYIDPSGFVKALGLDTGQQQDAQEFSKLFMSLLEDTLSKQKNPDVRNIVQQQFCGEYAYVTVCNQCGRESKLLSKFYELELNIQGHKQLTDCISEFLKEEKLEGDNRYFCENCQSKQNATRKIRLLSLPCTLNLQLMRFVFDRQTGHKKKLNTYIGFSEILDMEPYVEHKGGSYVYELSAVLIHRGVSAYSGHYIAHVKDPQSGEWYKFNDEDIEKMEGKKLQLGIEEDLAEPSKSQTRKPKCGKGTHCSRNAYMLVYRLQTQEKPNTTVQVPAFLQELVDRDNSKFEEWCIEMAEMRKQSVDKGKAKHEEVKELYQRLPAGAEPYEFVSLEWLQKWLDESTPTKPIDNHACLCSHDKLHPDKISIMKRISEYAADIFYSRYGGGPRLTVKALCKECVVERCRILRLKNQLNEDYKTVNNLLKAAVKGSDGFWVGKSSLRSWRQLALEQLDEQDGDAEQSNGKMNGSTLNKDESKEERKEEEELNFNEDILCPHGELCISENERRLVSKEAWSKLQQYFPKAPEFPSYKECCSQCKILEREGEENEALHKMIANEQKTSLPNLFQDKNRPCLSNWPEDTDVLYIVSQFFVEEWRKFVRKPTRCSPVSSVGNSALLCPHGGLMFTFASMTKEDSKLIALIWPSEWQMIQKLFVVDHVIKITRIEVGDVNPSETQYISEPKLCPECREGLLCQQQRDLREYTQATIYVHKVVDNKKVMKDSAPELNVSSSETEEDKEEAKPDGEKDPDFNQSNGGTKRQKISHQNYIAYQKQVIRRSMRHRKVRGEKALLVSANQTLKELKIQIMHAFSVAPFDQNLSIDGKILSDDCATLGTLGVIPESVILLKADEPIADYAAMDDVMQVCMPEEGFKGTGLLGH

log2 fold change, inactive:
TRAPPC8 (UniProt Q9Y2L5) 0.027
TOMM5 isoform 2 (UniProt Q8N4H5) 0.134
TTC33 (UniProt Q6PID6) 0.001
TSFM (UniProt P43897) -0.206
XPO6 (UniProt Q96QU8) -0.055
VPS35L (UniProt Q7Z3J2) 0.025
UBE4B isoform 4 (UniProt O95155) -0.016
TOP2A isoform 4 (UniProt P11388) 0.094
TMEM128 (UniProt Q5BJH2) 0.034
WASH2P (UniProt Q6VEQ5) 0.003
UTP3 (UniProt Q9NQZ2) 0.063
UGDH (UniProt O60701) 0.023
WDR43 (UniProt Q15061) -0.001
TNFRSF10A (UniProt O00220) -0.014
XPOT (UniProt O43592) -0.058
VPS33A (UniProt Q96AX1) -0.01
VPS13B (UniProt Q7Z7G8) 0.009
TMEM63B (UniProt Q5T3F8) -0.009
U2AF2 (UniProt P26368) 0.029
TMEM120A (UniProt Q9BXJ8) 0.053
TXN2 (UniProt Q99757) -0.032
TOM1 isoform 2 (UniProt O60784) -0.04
VPS33B (UniProt Q9H267) -0.07
TOM1L1 (UniProt O75674) 0.044
USP48 isoform 8 (UniProt Q86UV5) -0.033
TTC4 (UniProt O95801) 0.005
VDAC1 (UniProt C9JI87) -0.01
UCHL5 isoform 3 (UniProt Q9Y5K5) -0.124
TXNL1 (UniProt O43396) -0.031
TMEM177 (UniProt Q53S58) -0.025
USP25 isoform 3 (UniProt Q9UHP3) 0.002
UBE2E3 (UniProt Q969T4) -0.034
TMEM263 (UniProt Q8WUH6) -0.012
UFD1 isoform 1 (UniProt Q92890) -0.008
VAMP7 (UniProt P51809) 0.005
VPS8 (UniProt Q8N3P4) -0.024
